± gives the standard deviation of the averaged measurements. In all, about 1,900 compounds were measured (“relative cell viability (CellTiter-Glo), compound alone”: median about 1, lowest 2% from about 0.16 on). This excerpt belongs to a sample that is enriched for the lowest values.
The compounds below were run on Hep3B (assay: relative cell viability (CellTiter-Glo), compound alone (fraction); higher = more viable cells (less growth inhibition)). Conditions: cabozantinib 0 µM; 4 days.

**Q.** How did the relative cell viability turn out when C[C@@H]1O[C@@H](O[C@H]2C[C@@H](O)[C@]3(CO)[C@H]4[C@H](O)C[C@]5(C)[C@@H](C6=CC(=O)OC6)CC[C@]5(O)[C@@H]4CC[C@]3(O)C2)[C@H](O)[C@H](O)[C@H]1O [Ouabain] was run?
**A.** The relative cell viability was 0.103 ± 0.0012.

**Q.** COC(=O)C1=CCCN(C)C1 [Arecoline] was tested. Which relative cell viability did it give?
**A.** The relative cell viability was 1.02 ± 0.074.

**Q.** For Cn1cc(C2=C(c3cn(C4CCN(Cc5ccccn5)CC4)c4ccccc34)C(=O)NC2=O)c2ccccc21, which relative cell viability is on record?
**A.** The relative cell viability was 1.29 ± 0.031.

**Q.** Which relative cell viability does the source give for CCN(Cc1ccc(Cl)nc1)/C(=C/[N+](=O)[O-])NC [Nitenpyram] here?
**A.** Its relative cell viability is 0.914 ± 0.12.

**Q.** How did the relative cell viability turn out when CN1CCN(c2nc3ccccc3nc2Cl)CC1 was run?
**A.** Its relative cell viability is 1.13 ± 0.04.

**Q.** Which relative cell viability does the source give for [O-][n+]1ccccc1[S-].[O-][n+]1ccccc1[S-].[Zn+2] [Zinc Pyrithione] here?
**A.** The relative cell viability was 0.0193 ± 0.0014.

**Q.** CC(C)OC(=O)[C@H](C)N[P@](=O)(CO[C@H](C)Cn1cnc2c(N)ncnc21)Oc1ccccc1 [Tenofovir Alafenamide (GS-7340)] was tested. Which relative cell viability did it give?
**A.** Its relative cell viability is 1.12 ± 0.17.

**Q.** Which relative cell viability does the source give for CCN1CC2(OC(=O)c3ccccc3NC(C)=O)CCC(OC)C34C1C(CC23)C1(O)CC(OC)C2CC4C1(O)C2OC (stereo not given) [Lappaconite HBr] here?
**A.** Its relative cell viability is 0.984 ± 0.092.

**Q.** With CN1CCc2cc3c(cc2C1C1OC(=O)c2c1ccc1c2OCO1)OCO3 (single isomer, unassigned; (+)) [(+)-Bicuculline] as the compound, how does the relative cell viability read?
**A.** Its relative cell viability is 1.1 ± 0.094.

**Q.** Which relative cell viability does the source give for O=C1C=CC[C@@H]2[C@H]3CCCN4CCC[C@@H](CN12)[C@@H]34 [Sophocarpine] here?
**A.** The relative cell viability was 1.02 ± 0.17.

**Q.** How did the relative cell viability turn out when CC(C)[C@]12O[C@H]1[C@@H]1O[C@]13[C@]1(O[C@H]1C[C@H]1C4=C(CC[C@@]13C)C(=O)OC4)[C@@H]2O [Triptolide (PG490)] was run?
**A.** Its relative cell viability is 0.179 ± 0.009.

**Q.** For CCOC(=O)c1cncn1[C@H](C)c1ccccc1 [Etomidate], which relative cell viability is on record?
**A.** Its relative cell viability is 1.24 ± 0.049.

**Q.** C[C@H]1CCC/C=C/[C@@H]2C[C@H](O)C[C@H]2[C@H](O)/C=C/C(=O)O1 [Brefeldin A] was tested. Which relative cell viability did it give?
**A.** Its relative cell viability is 0.111 ± 0.0018.

**Q.** How did the relative cell viability turn out when O=c1[nH]c2ccc(Cl)cc2c(N[C@@H]2CN3CCC2CC3)c1-c1nc2ccccc2[nH]1 was run?
**A.** The relative cell viability was 0.13 ± 0.018.

**Q.** How did the relative cell viability turn out when COc1cc([C@@H]2c3cc4c(cc3[C@H](O)[C@H]3COC(=O)[C@@H]23)OCO4)cc(OC)c1OC [Picropodophyllin (PPP)] was run?
**A.** Its relative cell viability is 0.7418 ± 0.0018.

**Q.** Which relative cell viability does the source give for CCN1CCN(C(=O)Cc2ccc(Nc3ncc(F)c(Nc4ccc(C(=O)Nc5ccccc5Cl)cc4)n3)cc2)CC1 [Aurora A Inhibitor I] here?
**A.** The relative cell viability was 0.328 ± 0.1.

**Q.** For CCOc1ccccc1-n1c(C(C)N2CCN(C(=O)COc3ccc(Cl)cc3)CC2)nc2ccccc2c1=O (stereo not given) [Erastin], which relative cell viability is on record?
**A.** The relative cell viability was 1.21 ± 0.063.

**Q.** C[C@@H]1[C@H](O)[C@@H](C)/C=C/C=C/CC/C=C/C=C/C=C/C=C/[C@H](O[C@H]2O[C@@H](C)[C@H](O)[C@@H](N)[C@H]2O)C[C@@H]2O[C@](O)(C[C@@H](O)[C@H](O)CC[C@@H](O)C[C@@H](O)C[C@@H](O)CC(=O)O[C@H]1C)C[C@H](O)[C@H]2C(=O)O [Nystatin (Fungicidin)] was tested. Which relative cell viability did it give?
**A.** Its relative cell viability is 1.06 ± 0.15.

**Q.** With CN1[C@@H]2CC(O)C[C@H]1[C@@H]1O[C@@H]12 (stereo not given in full) [Scopine] as the compound, how does the relative cell viability read?
**A.** The relative cell viability was 1.05 ± 0.1.

**Q.** For c1ccc([C@@H]2C[C@H]2NC2CCNCC2)cc1, which relative cell viability is on record?
**A.** Its relative cell viability is 0.9895 ± 0.0065.

Source: the supplement of paper PMC9399229
